Results as given in the supplement of paper PMC7156485.
Unmarked numbers belong to inactive results.

System: HCC1569
Assay: H1.0 immunofluorescence intensity relative to DMSO (% of DMSO); higher = stronger H1.0 induction, active = 140 or more
Conditions: concentration: 10 µM; 24 h
Method in brief: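 H1.0 nuclear intensity or cell number is expressed as percent of the plate control, with the median of replicates taken. HCC1569 and TDF cells were treated with compounds at 10 µM for 24 h at 37 °C, in triplicate, then fixed and immunostained for H1.0 with DAPI as a nuclear stain. HCC1569 values were smoothed to correct for positional effects.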
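Further: TDF is a line of transformed human dermal fibroblasts of mesenchymal origin.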

Structure (SMILES) | H1.0 immunofluorescence intensity
Cc1c(N)nc(C(CC(N)=O)NCC(N)C(N)=O)nc1C(=O)NC(C(=O)NC(C)C(O)C(C)C(=O)NC(C(=O)NCCc1nc(-c2nc(C(=O)NCCC[S+](C)C)cs2)cs1)C(C)O)C(OC1OC(CO)C(O)C(O)C1OC1OC(CO)C(O)C(OC(N)=O)C1O)c1cnc[nH]1.O=S(=O)([O-])O (centres undefined) [Bleomycin sulfate] | 99.1
O=[N+]([O-])c1ncc[nH]1 [Azomycin] | 93.7
CC(N)Cc1c[nH]c2ccc(O)cc12.O=C(O)C=CC(=O)O (stereo not drawn) [alpha-Methyl-5-hydroxytryptamine maleate] | 87.9
C[N+]1(C)C2CC(OC(=O)C(CO)c3ccccc3)CC1C1OC12.[Br-] (single isomer, unassigned; (-)) [(-)-Scopolamine methyl bromide] | 101
COc1cc(C=C(C#N)C#N)cc(O)c1O [Tyrphostin AG 34] | 114
COc1ccc2c(c[n+](C)c3c4cc5c(cc4ccc23)OCO5)c1OC.[Cl-] [Chelerythrine chloride] | 157 (active)
CC(NC(C)(C)C)C(=O)c1cccc(Cl)c1.Cl (centres undefined) [Bupropion hydrochloride] | 99.7
C/C(Nc1ccccc1)=C1\C(=O)NC(Cc2ccccc2)C1=O (centres undefined) [(3E)-3-(1-anilinoethylidene)-5-benzyl-2,4-pyrrolidinedione] | 148 (active)
CC(C)C1(NC(=O)C2CC3c4cccc5[nH]cc(c45)CC3N(C)C2)OC2(O)C3CCCN3C(=O)C(Cc3ccccc3)N2C1=O (centres undefined) [Dihydroergocristine] | 117
OC1CN2CCC(O)C2C(O)C1O (centres undefined) [Castanospermine] | 90.4
Cc1cc(C2CCCN2C)on1 (centres undefined) | 88.1
CC(C)NCC(O)c1ccc(N)c(C#N)c1 (centres undefined) [Cimaterol] | 102
NNC(=O)c1ccc(O)cc1 [4-Hydroxybenzhydrazide] | 95.1
CCCCCCCCCCCCCCCC(=O)OCC(COP(=O)([O-])OCC[N+](C)(C)C)OC(C)=O (centres undefined) | 101
CCCN(CCC)C(=O)Cc1c(-c2ccc(Cl)cc2)nc2ccc(Cl)cn12 | 115
Br.CCCN(CCC)CCc1ccc(O)c(O)c1 [Dipropyldopamine hydrobromide] | 100
COc1ccc2c(c1)C(=Cc1cnc[nH]1)C(=O)N2 | 107
CN1C2CCC1CC(OC(=O)C(CO)c1ccccc1)C2.CN1C2CCC1CC(OC(=O)C(CO)c1ccccc1)C2.O.O=S(=O)(O)O (centres undefined) [Atropine sulfate] | 85.2
N#CC(C#N)=Cc1ccc([N+](=O)[O-])c(O)c1 [Tyrphostin AG 126] | 103
CP(=O)([O-])C1=CC[NH2+]CC1 | 102
O=C(O)CC[N+](=O)[O-] [3-Nitropropionic acid] | 84.9
CN(C)Cc1c[nH]c2ccccc12 [Gramine] | 83
CCN(CCCl)Cc1ccccc1Br.Cl [DSP-4 hydrochloride] | 92.4
NCCN(CCN)N(O)N=O [1,1-bis(2-aminoethyl)-2-hydroxy-3-oxotriazane] | 95
CCN1CC2(COC)CCC(OC)C34C5CC6C(OC)CC7(OCOC7(C(O)C23)C14)C5C6OC (centres undefined) [Delcorine] | 94.3
CN1C2CCC1CC(OC(=O)C(CO)c1ccccc1)C2.CN1C2CCC1CC(OC(=O)C(CO)c1ccccc1)C2.O=S(=O)(O)O (centres undefined) [Atropine sulfate] | 88.9
O=c1[nH]c2ccccc2n1C1CCN(Cc2ccc(-c3nc4cc5[nH]cnc5cc4nc3-c3ccccc3)cc2)CC1 [Akt Inhibitor VIII, Isozyme-Selective, Akti-1/2] | 131
CC(C)(C)c1cc(C=C(C#N)C#N)cc(C(C)(C)C)c1O [Tyrphostin A9] | 87.7
CN1CC(CO)CC2c3cccc4[nH]cc(c34)CC21 (centres undefined) [9,10-Dihydrolysergol] | 92.7
